Measurements as given in PubChem BioAssay (NCI).
This is part of a sample that, as a whole, favours compounds with a hit. Of some 83,000 tested, about 20% had one in any assay.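 Each cell line was grown in a 96-well plate and treated with one concentration of compound for 48 hours. Values below 10 were considered active.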 A number with no mark means an inactive call. Activity calls are given as the source filed them.

system: MDA-MB-468 breast; assay: NCI-60 one-dose screen, 48 h (100 = growth as untreated, 0 = no growth, -100 = all killed); conditions: 10 µM unless noted

Structure (SMILES)	growth
O=c1c2cc(F)ccc2sc2c(NCCCNCCO)nc3ccc(Cl)cc3c12	68.2%
CCOC(=O)c1c(NC(=O)c2ccc(C(C)C)cc2)sc2c(CN(C)C)c(O)ccc12	-53.1% (active)
O=C1CCC(NC(=S)Nc2ccccc2)N1 (stereo not given)	112%
Cc1ccc(NC(=O)CCl)cc1Cl	108%
Fc1cc(C2=NNC(c3ccc[nH]3)C2)ccc1-n1ccc(C(F)(F)F)n1 (stereo not given)	89.7%
c1ccc(C2NCCNC2c2ccccc2)cc1 (stereo not given)	111%
COc1ccc(-c2c3c(nc4n[nH]c(-c5ccc(Cl)cc5)c24)-c2ccccc2C(=O)C3=O)cc1	-9.02% (active)
COc1ccc(Cn2cc3c(c2-c2ccccc2)CCc2cnoc2-3)cc1N	10.4%
COc1cc(-c2csc(NC(=O)Nc3ccc(Cl)cc3Cl)n2)cc(OC)c1OC	17.7%
O=C(Nc1nc2ccc(F)cc2s1)c1cc(-c2ccc(F)cc2)n2nc(-c3ccccc3)cc2n1	92%
CN1CCN(c2ccc(NC(=O)c3cncnc3Nc3ccc(OCc4ccccn4)c(Cl)c3)cc2)CC1	38.1%
CCOC(=O)/C(F)=C/C1CC1CCc1cccc(C(F)(F)F)c1 (stereo not given)	109%
O=C(NC[C@H](O)CN1CCc2ccccc2C1)c1cc(NC2COC2)ncn1	115%
C/C=C/C(=O)OCCCCCCCCCCCC	96.9%
Cc1nn(-c2ccccc2)cc1/C=N/Nc1nc(Nc2ccccc2)nc(Nc2ccc(S(N)(=O)=O)cc2)n1	-37.1% (active)
